Here are results for four compounds from PubChem BioAssay (EPA / NIEHS).

Inconclusive results are not listed. Activity calls are given as the source filed them. Rule for the calls, unless noted: active = hit-call score of the fitted dose curve at least 0.9, where 1 is the maximum; inactive = score below 0.9.

A short description of test [1]: ATG_M_61_CIS: Attagene CIS-FACTORIAL HepG2 Assay for M61 Transcription Factor (Internal Marker) (AID 2282937). The settings on record: HepG2 Attagene CIS-FACTORIAL M61 internal marker reporter; actives raise or lower the signal. The essentials:
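Fluorescence from labelled cDNA fragments, separated by capillary electrophoresis, quantifies reporter induction. HepG2 cells bearing transiently transfected cis-promoter MRTUs were incubated with test chemical for 24 h; DMSO defined baseline for gain/loss fitting.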

Test [2] in a line: ATG_EGR_CIS: Attagene CIS-FACTORIAL HepG2 Assay for human Early Growth Response 1 (EGR1) (AID 2282938). The following applies: HepG2 Attagene CIS-FACTORIAL EGR reporter mRNA; actives raise or lower the signal. The essentials: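 Cell-based multiplex transcription assay: HepG2 carrying transfected cis-element reporter units, 24 h chemical treatment. Fluorescence from capillary electrophoresis of RT-PCR products gives mRNA levels; fitting is bidirectional relative to DMSO.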

Test [3] in a line: ATG_GRE_CIS: Attagene CIS-FACTORIAL HepG2 Assay for human Glucocorticoid Response Elements (GRE) (AID 2282947). The settings on record: HepG2 GRE cis-reporter, Attagene multiplex mRNA; actives raise or lower the signal. In short, it runs like this:
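Cells (HepG2) bearing transfected cis-promoter reporter transcription units were treated with chemical for 24 hours. Reporter mRNA was measured via RT-PCR with capillary electrophoresis, and activity was fitted in both directions relative to DMSO.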

The nature of test [4]: ATG_M_06_CIS: Attagene CIS-FACTORIAL HepG2 Assay for M06 Transcription Factor (Internal Marker) (AID 2282950). The settings on record: HepG2 Attagene CIS-FACTORIAL M06 internal marker reporter; actives raise or lower the signal. The essentials: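 Cells (HepG2, transiently carrying cis-driven reporter units) receive chemical for 24 h before RNA isolation. Reporter cDNA is PCR-amplified, FAM-labelled by primer extension, HpaI-digested and sized on a capillary analyser.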

Test [5] concerns the target Hypoxia-inducible factor 1-alpha (Homo sapiens) (UniProt Q16665). Nature of the test: ATG_HIF1a_CIS: Attagene CIS-FACTORIAL HepG2 Assay for human Hypoxia Inducible Factor 1 (HIF1A) (AID 2282951). The following applies: HepG2 Attagene cis-factorial HIF1a reporter transcription; actives raise or lower the signal. In short, it runs like this: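 In this multiplexed cell assay, HepG2 cells bearing transfected cis reporters are dosed for 24 h and reporter mRNA is read by RT-PCR plus capillary electrophoresis; signal increases and decreases are both scored against DMSO.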

The nature of test [6]: ATG_MRE_CIS: Attagene CIS-FACTORIAL HepG2 Assay for human Metal Responsive Element (MRE) (AID 2282954). The settings on record: HepG2 MRE cis-reporter transcription, Attagene multiplex; actives raise or lower the signal. In short, it runs like this: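 Cells were transfected with cis-promoter reporter transcription units, then dosed for 24 h. RNA was reverse-transcribed, amplified, fluorescently labelled and resolved by capillary electrophoresis, and activity was fitted in both directions relative to DMSO.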

Test [7] can be described thus: ATG_TGFb_CIS: Attagene CIS-FACTORIAL HepG2 Assay for human Transforming Growth Factor (TGF) (AID 2282967). The settings on record: HepG2 Attagene CIS TGFb reporter, mRNA transcription; actives raise or lower the signal. The essentials: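 Liver HepG2 line, cis-factorial reporter panel, 24 h dosing. Quantitation: RT-PCR products labeled with 6-FAM, cut with HpaI, resolved by capillary electrophoresis; DMSO-referenced bidirectional analysis.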

Test [8] is described as follows: ATG_VDRE_CIS: Attagene CIS-FACTORIAL HepG2 Assay for human Vitamin D Receptor Element (VDRE) (AID 2282968). The following applies: HepG2 VDRE cis-reporter transcription, actives raise or lower the signal. In short, it runs like this:
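Steps: transfect HepG2 with multiple reporter transcription units; dose chemicals 24 h; isolate RNA; RT-PCR; label with 6-FAM primer extension; HpaI digest; capillary electrophoresis. Curves fitted both directions against DMSO.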

Test [9] concerns the target Transcriptional activator Myb (Homo sapiens) (UniProt P10242). Nature of the test: ATG_Myb_CIS: Attagene CIS-FACTORIAL HepG2 Assay for human Myeloblastosis (Myb) Proto-Oncogene Transcription Factor (AID 2282986). The following applies: HepG2 Attagene CIS-FACTORIAL Myb reporter transcription; actives raise or lower the signal. The essentials: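 Fluorescence signals from capillary electrophoresis of RT-PCR-amplified reporter cDNA give the read-out. Cells: HepG2 transfected with multiple cis-regulated reporter units. Exposure lasts 24 hours; DMSO defines baseline for gain or loss of signal.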

Test [10] deals with Nuclear respiratory factor 1 (Homo sapiens) (UniProt Q16656). Nature of the test: ATG_NRF1_CIS: Attagene CIS-FACTORIAL HepG2 Assay for human Nuclear Respiratory Factor 1 (NRF1) Orphan Gene (AID 2282987). The settings on record: HepG2 NRF1 cis-element reporter, Attagene multiplex; actives raise or lower the signal. In short, it runs like this:
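Transcriptional reporter readout, one component of a 52-endpoint multiplexed HepG2 panel. Exposure 24 h; mRNA detected via RT-PCR and fluorescent capillary electrophoresis; fitting in both directions against DMSO.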

For test [11], the target named is Myc proto-oncogene protein (Homo sapiens) (UniProt P01106). Nature of the test: ATG_Myc_CIS: Attagene CIS-FACTORIAL HepG2 Assay for human Myelocytomatosis (Myc) Proto-Oncogene Transcription Factor (AID 2282990). The settings on record: HepG2, Attagene cis-reporter transcription factor activity; actives raise or lower the signal. The essentials: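 Multiplexed cis-reporter transcription in HepG2 cells after 24 h chemical treatment. Reporter mRNA measured by RT-PCR and capillary electrophoresis fluorescence; activity fitted bidirectionally against DMSO control.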

Test [12] in a line: ATG_NF_kB_CIS: Attagene CIS-FACTORIAL HepG2 Assay for human Nuclear Factor Kappa B (NF-kB) (AID 2282991). The following applies: HepG2 Attagene cis-factorial NF-kB reporter mRNA; actives raise or lower the signal. In short, it runs like this: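 HepG2, transient multi-reporter transfection, cis promoter elements (endogenous TFs). 24 h exposure. Total RNA → RT → PCR → 6-FAM label → HpaI → CE. Gain/loss vs DMSO.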

Test [13] can be described thus: ATG_NRF2_ARE_CIS: Attagene CIS-FACTORIAL HepG2 Assay for human Nuclear Factor Erythroid 2 Related Factor 2 (NFR2) response to Antioxidant Response Elements (ARE) (AID 2282992). The settings on record: HepG2 Attagene ARE/NRF2 reporter, transcription factor activity; actives raise or lower the signal. In short, it runs like this:
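Fluorescence intensity of reporter-specific cDNA fragments, separated by capillary electrophoresis, reflects mRNA induction in transfected HepG2 cells at 24 h. Activity is fitted bidirectionally, DMSO serving as baseline.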

Test [14] is described as follows: ATG_Oct_MLP_CIS: Attagene CIS-FACTORIAL HepG2 Assay for human Octamer-Binding Transcription Factor (Oct) (AID 2282993). The following applies: HepG2 Attagene cis-factorial Oct reporter, mRNA; actives raise or lower the signal. The essentials:
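Using HepG2 cells bearing transfected cis-reporter constructs, mRNA induction was read after 24 h by fluorescent RT-PCR and capillary electrophoresis, with DMSO defining baseline for gain- or loss-of-signal fits.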

Test [15] concerns the target Cellular tumor antigen p53 (Homo sapiens) (UniProt P04637). Nature of the test: ATG_p53_CIS: Attagene CIS-FACTORIAL HepG2 Assay for human p53 Transcription Factor (AID 2282994). The settings on record: HepG2 p53 cis-element reporter, Attagene mRNA; actives raise or lower the signal. In short, it runs like this: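 Transiently transfected HepG2 (multiple cis reporter transcription units); exposure 24 h; reporter RNA via RT-PCR, 6-FAM extension, 2 h HpaI digest at 37 C, CE detection; DMSO baseline.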

Test [16] addresses Aryl hydrocarbon receptor (Homo sapiens) (UniProt P35869). The test can be described thus: ATG_Ahr_CIS: Attagene CIS-FACTORIAL HepG2 Assay for human Aryl Hydrocarbon Receptor (Ahr) (AID 2282930). The following applies: HepG2 AhR cis-factorial reporter transcription; actives raise or lower the signal. In short, it runs like this:
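Values derive from bidirectional fitting against DMSO negative control. Underlying signal: cis-element reporter mRNA in transiently transfected HepG2, harvested 24 h post-dose and measured by RT-PCR plus capillary electrophoresis.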

Test [17] can be described thus: ATG_BRE_CIS: Attagene CIS-FACTORIAL HepG2 Assay for human Bone Morphogenetic Protein (BMP) Response Element (BRE) (AID 2282933). The settings on record: HepG2 BMP response element reporter, Attagene transcription factor profiling; actives raise or lower the signal. In short, it runs like this:
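A HepG2 multiplex reporter system measured inducible reporter mRNA 24 h post-dosing. Detection: RT-PCR, 6-FAM primer extension, HpaI digestion, capillary electrophoresis. Activity fitted bidirectionally relative to DMSO.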

Test [18] is described as follows: ATG_NFI_CIS: Attagene CIS-FACTORIAL HepG2 Assay for human Nuclear Factor I (NFI) (AID 2282989). The following applies: HepG2 cis-regulatory reporter, NFI response element transcription; actives raise or lower the signal. In short, it runs like this: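 Transfected HepG2 liver cells, exposed 24 h, supplied total RNA for oligo(dT) reverse transcription and reporter-specific PCR. Labelled, HpaI-cut fragments were sized by capillary electrophoresis; DMSO set the baseline for bidirectional fitting.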

Test [19] addresses Nuclear receptor subfamily 1 group I member 2 (Homo sapiens) (UniProt O75469). The test can be described thus: ATG_PXR_TRANS: Attagene TRANS-FACTORIAL HepG2 Assay for human Pregnane X Receptor (PXR) (AID 2283008; active = hit-call score of the fitted dose curve at least 0.9, where 1 is the maximum). The essentials:
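Transient HepG2 transfectants carrying multiplexed reporter transcription units; PXR activity read through a Gal4 chimera. 24 h exposure. RT-PCR/CE fluorescence; upward curve fit referenced to DMSO.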

The nature of test [20]: ATG_XTT_Cytotoxicity: Cytotoxicity Assessment in the Attagene TRANS-FACTORIAL HepG2 Assay (AID 2283584; active = hit-call score of the fitted dose curve at least 0.9, where 1 is the maximum). The essentials: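 Viability endpoint from XTT after 24 h chemical exposure of reporter-transfected human HepG2 liver cells; signal loss fitted relative to DMSO negative control.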

Chain of Transcriptional activator Myb (Homo sapiens) (P10242 whole entry, looked up): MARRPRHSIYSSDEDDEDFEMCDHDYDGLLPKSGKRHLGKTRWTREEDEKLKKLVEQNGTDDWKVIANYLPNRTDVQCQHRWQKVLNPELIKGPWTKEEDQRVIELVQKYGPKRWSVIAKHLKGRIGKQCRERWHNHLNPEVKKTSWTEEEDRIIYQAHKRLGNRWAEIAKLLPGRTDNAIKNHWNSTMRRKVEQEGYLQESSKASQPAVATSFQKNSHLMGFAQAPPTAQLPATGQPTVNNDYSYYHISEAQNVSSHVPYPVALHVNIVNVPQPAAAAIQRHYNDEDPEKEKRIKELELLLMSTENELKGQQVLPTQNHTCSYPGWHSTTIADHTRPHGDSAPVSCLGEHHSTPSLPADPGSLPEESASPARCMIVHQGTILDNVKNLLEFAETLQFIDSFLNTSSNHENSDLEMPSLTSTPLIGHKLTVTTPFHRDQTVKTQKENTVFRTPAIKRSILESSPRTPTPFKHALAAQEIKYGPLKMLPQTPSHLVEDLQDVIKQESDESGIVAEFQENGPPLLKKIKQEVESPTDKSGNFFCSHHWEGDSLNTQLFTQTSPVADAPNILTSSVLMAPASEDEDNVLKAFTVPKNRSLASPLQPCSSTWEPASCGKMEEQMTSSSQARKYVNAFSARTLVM
Chain of Aryl hydrocarbon receptor (Homo sapiens) (P35869 whole entry, looked up): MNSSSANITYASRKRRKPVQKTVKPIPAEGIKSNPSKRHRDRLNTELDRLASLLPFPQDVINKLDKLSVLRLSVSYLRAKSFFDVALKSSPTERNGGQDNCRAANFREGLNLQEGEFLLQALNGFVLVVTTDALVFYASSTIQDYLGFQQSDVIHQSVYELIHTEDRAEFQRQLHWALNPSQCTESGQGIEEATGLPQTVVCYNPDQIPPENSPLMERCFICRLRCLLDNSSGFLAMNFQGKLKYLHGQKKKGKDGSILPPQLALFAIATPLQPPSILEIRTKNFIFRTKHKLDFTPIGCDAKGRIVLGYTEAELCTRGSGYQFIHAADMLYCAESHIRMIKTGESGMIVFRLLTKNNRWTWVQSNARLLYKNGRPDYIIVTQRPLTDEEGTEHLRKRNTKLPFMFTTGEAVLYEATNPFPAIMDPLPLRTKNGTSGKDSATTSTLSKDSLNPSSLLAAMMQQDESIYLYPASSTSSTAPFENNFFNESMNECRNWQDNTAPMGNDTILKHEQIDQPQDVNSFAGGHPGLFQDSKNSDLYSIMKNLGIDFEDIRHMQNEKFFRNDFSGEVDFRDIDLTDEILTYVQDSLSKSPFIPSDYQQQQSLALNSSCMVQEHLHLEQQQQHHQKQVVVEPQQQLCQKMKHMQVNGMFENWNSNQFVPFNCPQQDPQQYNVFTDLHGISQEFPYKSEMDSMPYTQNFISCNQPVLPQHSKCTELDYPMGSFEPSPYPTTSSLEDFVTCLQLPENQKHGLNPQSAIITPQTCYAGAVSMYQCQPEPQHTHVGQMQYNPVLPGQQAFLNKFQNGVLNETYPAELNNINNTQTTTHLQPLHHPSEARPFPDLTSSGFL
Chain of Myc proto-oncogene protein (Homo sapiens) (P01106 whole entry, looked up): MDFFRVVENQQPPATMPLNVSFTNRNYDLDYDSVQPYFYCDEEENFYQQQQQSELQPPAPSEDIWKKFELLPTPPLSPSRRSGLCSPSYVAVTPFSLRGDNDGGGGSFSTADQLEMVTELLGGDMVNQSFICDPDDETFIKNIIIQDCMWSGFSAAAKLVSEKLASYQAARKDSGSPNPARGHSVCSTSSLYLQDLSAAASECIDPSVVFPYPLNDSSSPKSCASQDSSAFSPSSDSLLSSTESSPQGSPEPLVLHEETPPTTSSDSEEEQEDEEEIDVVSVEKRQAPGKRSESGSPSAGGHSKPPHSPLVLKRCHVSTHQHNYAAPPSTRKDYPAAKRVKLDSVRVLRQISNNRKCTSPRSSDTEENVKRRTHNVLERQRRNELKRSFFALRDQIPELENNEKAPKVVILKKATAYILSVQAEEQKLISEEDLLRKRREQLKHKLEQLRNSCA
Chain of Cellular tumor antigen p53 (Homo sapiens) (P04637 whole entry, looked up): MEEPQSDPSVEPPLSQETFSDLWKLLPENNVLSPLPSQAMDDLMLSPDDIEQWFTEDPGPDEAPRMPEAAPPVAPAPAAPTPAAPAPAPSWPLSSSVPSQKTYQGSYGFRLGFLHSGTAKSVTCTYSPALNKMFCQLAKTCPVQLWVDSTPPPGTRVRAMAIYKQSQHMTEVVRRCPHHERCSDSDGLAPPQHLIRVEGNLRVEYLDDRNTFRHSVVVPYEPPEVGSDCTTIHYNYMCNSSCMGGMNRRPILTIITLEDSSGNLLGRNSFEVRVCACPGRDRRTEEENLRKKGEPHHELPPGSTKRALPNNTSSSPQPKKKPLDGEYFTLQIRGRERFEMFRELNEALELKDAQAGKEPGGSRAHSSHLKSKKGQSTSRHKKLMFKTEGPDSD
Chain of Nuclear respiratory factor 1 (Homo sapiens) (Q16656 whole entry, looked up): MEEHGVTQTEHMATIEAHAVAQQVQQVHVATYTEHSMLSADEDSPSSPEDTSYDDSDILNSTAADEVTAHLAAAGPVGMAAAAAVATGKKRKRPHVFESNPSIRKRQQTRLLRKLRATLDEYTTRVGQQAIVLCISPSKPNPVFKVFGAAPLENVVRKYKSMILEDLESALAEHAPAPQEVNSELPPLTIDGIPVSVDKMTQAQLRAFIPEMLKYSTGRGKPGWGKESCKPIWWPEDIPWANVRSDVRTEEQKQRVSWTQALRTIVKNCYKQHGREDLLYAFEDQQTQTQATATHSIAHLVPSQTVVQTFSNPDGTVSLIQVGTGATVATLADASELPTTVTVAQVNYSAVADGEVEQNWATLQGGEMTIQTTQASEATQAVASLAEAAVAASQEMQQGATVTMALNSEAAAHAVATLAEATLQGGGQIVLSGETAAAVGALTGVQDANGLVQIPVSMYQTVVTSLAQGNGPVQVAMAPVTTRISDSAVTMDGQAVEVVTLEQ
Chain of Hypoxia-inducible factor 1-alpha (Homo sapiens) (Q16665 whole entry, looked up): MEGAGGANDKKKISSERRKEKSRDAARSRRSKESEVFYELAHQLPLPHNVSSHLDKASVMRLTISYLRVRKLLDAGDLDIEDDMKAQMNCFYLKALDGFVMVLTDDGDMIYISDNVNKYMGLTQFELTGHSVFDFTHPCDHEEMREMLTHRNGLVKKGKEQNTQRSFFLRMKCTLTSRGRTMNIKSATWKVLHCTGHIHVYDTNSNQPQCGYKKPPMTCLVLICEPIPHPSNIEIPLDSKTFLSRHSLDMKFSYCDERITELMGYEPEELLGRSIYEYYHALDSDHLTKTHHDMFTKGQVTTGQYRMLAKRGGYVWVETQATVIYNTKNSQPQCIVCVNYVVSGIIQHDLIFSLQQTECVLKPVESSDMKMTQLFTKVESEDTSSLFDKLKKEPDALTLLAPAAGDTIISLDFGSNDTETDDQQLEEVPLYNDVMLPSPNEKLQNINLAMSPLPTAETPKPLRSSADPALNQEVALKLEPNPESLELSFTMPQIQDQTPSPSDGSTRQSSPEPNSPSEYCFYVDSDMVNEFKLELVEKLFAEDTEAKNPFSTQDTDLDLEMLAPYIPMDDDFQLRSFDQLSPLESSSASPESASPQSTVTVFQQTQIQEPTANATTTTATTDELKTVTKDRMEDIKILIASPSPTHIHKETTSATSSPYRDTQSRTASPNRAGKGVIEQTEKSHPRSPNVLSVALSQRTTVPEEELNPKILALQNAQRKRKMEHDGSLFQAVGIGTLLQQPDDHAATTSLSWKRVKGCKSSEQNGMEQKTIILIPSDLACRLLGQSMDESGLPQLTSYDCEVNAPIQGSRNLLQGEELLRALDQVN
Chain of Nuclear receptor subfamily 1 group I member 2 (Homo sapiens) (O75469 whole entry, looked up, the tested form may be a part): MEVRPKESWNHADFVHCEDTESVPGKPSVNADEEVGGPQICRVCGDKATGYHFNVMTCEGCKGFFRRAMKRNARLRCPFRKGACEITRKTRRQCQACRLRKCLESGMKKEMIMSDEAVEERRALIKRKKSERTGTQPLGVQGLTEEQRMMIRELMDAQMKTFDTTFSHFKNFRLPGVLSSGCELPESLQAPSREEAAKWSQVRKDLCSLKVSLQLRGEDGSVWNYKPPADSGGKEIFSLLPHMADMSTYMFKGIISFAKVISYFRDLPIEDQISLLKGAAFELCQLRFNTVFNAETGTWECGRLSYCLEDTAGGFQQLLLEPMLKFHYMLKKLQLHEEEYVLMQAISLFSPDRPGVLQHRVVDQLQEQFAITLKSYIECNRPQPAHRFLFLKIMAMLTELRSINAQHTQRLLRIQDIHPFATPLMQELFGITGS

As for `CCCCNP(N)(N)=S`, the result in [1], in test [2], in test [3], in test [4], in test [5] and in test [6] was inactive. Besides, the outcome in test [7], in test [8], in test [9], in test [10], in [11] and in test [12] was inactive. Besides, the result in test [13], in [14] and in [15] was inactive.
Regarding `CCC(C)c1cc(C(C)(C)C)cc(-n2nc3ccccc3n2)c1O` (stereo unspecified), the outcome in test [16], in test [17], in test [1], in [2], in test [3] and in test [4] was inactive. Also, the call in test [5], in [8], in [9], in [10], in test [18] and in test [11] was inactive. For the same compound, the compound was classed as inactive in test [12], in test [13], in test [14], in test [15], in test [19] and in test [20].
Regarding `CC1(C)C(=O)NC(=O)NC1=O`, the outcome in test [16], in test [17], in [3], in [5], in test [6] and in [8] was inactive. The compound was classed as inactive in test [9], in test [10], in test [11], in [12], in test [13] and in [14]. In addition, the call in test [15], in test [19] and in test [20] was inactive.
For orientation: AC50 means the midpoint of the concentration-response curve, whichever way the signal moves. Consider `C[C@]12CC[C@H](O)C[C@H]1CC[C@@H]1[C@@H]2C[C@@H](O)[C@]2(C)[C@@H](C3=CC(=O)OC3)CC[C@]12O`, for which the call in test [16], in [17], in test [1], in test [4], in [11] and in [12] was inactive. Besides, the outcome in test [13], in test [15], in test [19] and in test [20] was inactive. In addition, the AC50 in test [2] was 2680 nM (active); in [3] it was 6510 nM (active); in test [6], 2730 nM (active); in test [8], 2080 nM (active); in [9] it was 5880 nM (active); in test [10] it was 5240 nM (active). Moreover, the values for the concentration at half-maximal activity (AC50) in [18] and in test [14] were 2610 nM (active) and 2080 nM (active), respectively.
